Hits are enriched below; roughly 5.7% of the tested compounds scored in any of these assays.
rCAG binder: molecules binding r(CAG) RNA repeats; 370,000 compounds, 1.3% hits; inhibition, % at 3 µM; r(CAG) RNA repeat, TO-PRO-1 dye displacement fluorescence;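 active = inhibition above the plate cutoff, the mean of all test compounds on that plate plus 3 SD, cut at about 35% in these data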;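 also: higher means more dye released from RNA so lower well fluorescence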
GRIN3A LBD mod: modulates the human NR3A ligand-binding domain | NR3A LBD differential scanning fluorimetry, Tm shift; 0% = protein alone, 100% = glycine-bound protein | Tm shift relative to glycine control, % at 25 µM | 340,000 compounds, 2.5% hits | AID 1259313;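 active = melting temperature shift of at least 10% of the positive control shift, at one fixed dose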
Myeloid diff MLP: promotes myeloid progenitor differentiation; ER-HoxA9 myeloid progenitors, lysozyme-GFP differentiation, flow cytometry; calls only at 10 µM; 360,000 compounds, 1% hits;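 active = normalized GFP-positive differentiation at or above the plate's own cutoff, the solvent-only control mean plus 3 SD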;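 also: cells exposed to compound for four days before flow analysis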
FAS-TE inh: blocks the thioesterase domain of human fatty acid synthase; inhibition, % at 15 µM; recombinant FAS-TE, OMFH fluorogenic substrate, fluorescence endpoint; 360,000 compounds, 0.67% hits;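 active = compounds whose normalised, plate-corrected inhibition of enzyme fluorescence in the single-dose primary screen is 50% or more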
MPTP block: permeability transition pore inhibition | isolated mouse mitochondria, Ca2+ swelling absorbance, 30 min | inhibition, % at 10 µM | 360,000 compounds, 1.4% hits | AID 602449;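 active = inhibition of 50% or more, scaled per plate between neutral and stimulator controls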
Each line names hits and unclear results; the compound was inactive in the other large screens; ! = a repeat was not active.

COc1ccc(NS(=O)(=O)c2cc(NC(=O)/C=C/c3cccs3)ccc2N2CCOCC2)cc1	GRIN3A LBD mod 30
CCCCCN(C(=O)NC(=O)NCCCC)S(C)(=O)=O	none
Cc1cc(C(=O)Nc2cccc(O)c2)c(C)o1	GRIN3A LBD mod 16.9
COC(=O)c1ccc(NC(=O)CSC2=NC(=O)C(c3ccccc3)C(=O)N2)cc1 (stereo not given)	GRIN3A LBD mod 12
CC(=O)Nc1ccc(NC(=O)c2cc(-c3cc(C)cc(C)c3O)n[nH]2)cc1	GRIN3A LBD mod 35
COc1ccc(-c2csc3ncnc(Sc4nnnn4C)c23)cc1	Myeloid diff MLP active
O=C(c1ccccc1)c1ccc2nc(-c3ccc(NC(=O)c4ccccc4F)cc3)[nH]c2c1	GRIN3A LBD mod 18
CCOc1cccc(-c2nnc3n2N=C(c2ccc(OC)cc2)CS3)c1	none (no result: GRIN3A LBD mod, Myeloid diff MLP, FAS-TE inh, MPTP block)
CCc1nc2ccc(C(=O)NCCc3ccccn3)cn2c1N(CCC(C)C)CCN(C)C	none (no result: GRIN3A LBD mod)
CC(/C=C1\SC(=S)N(NC(=O)c2ccc(C)cc2)C1=O)=C\c1ccccc1	none (no result: rCAG binder)
CCCCn1c(SCC(=O)Nc2ccc(NC(C)=O)cc2)nc2ccccc2c1=O	GRIN3A LBD mod 33
COc1ccc(CC(=O)NNC(=S)Nc2ccccc2)cc1Br	none
COc1ccc(Nc2cc(Nc3cc(OC)c(OC)c(OC)c3)ncn2)cc1	GRIN3A LBD mod 13.6
COc1ccc(NC(=O)/C(C#N)=C\c2ccc(Br)o2)cc1	none
O=[N+]([O-])c1cnc(N2CCCCC2)c([N+](=O)[O-])c1	none
COc1ccc(NC(=O)c2c[nH]n3c(=O)cc(C4CCN(C(=O)OC(C)(C)C)CC4)nc23)cc1Cl	none
O=[N+]([O-])c1cccc(C=NNc2ccccc2)c1	GRIN3A LBD mod 34.0
COC(=O)C(CN)CN1C(=O)c2ccccc2C1=O (stereo not given)	none (no result: GRIN3A LBD mod, Myeloid diff MLP, FAS-TE inh, MPTP block)
O=C(c1nn2c(C(F)(F)F)cc(-c3ccccc3)nc2c1Cl)N1CCN2CCCC2C1 (stereo not given)	none
Cc1ccc2c(Cl)c(Cc3ccccc3)c(=S)[nH]c2n1	none
O=C(C(=O)N1CCC(CNC(=O)c2cccs2)CC1)c1cc2ccccc2o1	none (no result: GRIN3A LBD mod, Myeloid diff MLP, FAS-TE inh, MPTP block)
CCOC(=O)/C(=N/Nc1ccccc1)c1csc(Nc2ccccc2)n1	GRIN3A LBD mod 26
CCOc1ccc(CCN2C(=S)N([C@@H](Cc3ccc(O)cc3)CN3CCCC3CN3C(=S)NC[C@@H]3Cc3ccc(O)cc3)C[C@@H]2CC(C)C)cc1 (stereo not given in full)	GRIN3A LBD mod 13
CSc1ccc(/C=N/NC(=O)CNc2cccc3ccccc23)cc1	GRIN3A LBD mod 19
CC(=O)c1c(C)[nH]c(C(=O)Nc2ccc(C)c(S(=O)(=O)N(C)C)c2)c1C	none
COc1ccc(/C=N\NC(=O)Cc2cccs2)c(OC)c1OC	none (no result: GRIN3A LBD mod, Myeloid diff MLP, FAS-TE inh, MPTP block)
O=C(Cc1ccc(F)cc1)N1CCN(c2ccc([N+](=O)[O-])cc2)CC1	Myeloid diff MLP active
Cc1ccccc1-n1nnnc1SCc1cc(=O)n2ccsc2n1	none
Cc1ccc(S(=O)(=O)NCCC2=CCCCC2)cc1C(N)=O	none
N#Cc1cnn2ccc(-c3ccc4c(c3)CCC4)nc12	none
Cc1cnc(NC(=O)c2sc3ccccc3c2Cl)s1	GRIN3A LBD mod 20
O=C(Nc1cccnc1)c1ccc2nc(-c3ccccc3)c(-c3ccccc3)nc2c1	Myeloid diff MLP active
Cc1c(N=C/C=C2/N(C)c3ccccc3C2(C)C)c(=O)n(-c2ccccc2)n1C	Myeloid diff MLP active!
C=CCNC(=O)/C(=C/c1cccc([N+](=O)[O-])c1)NC(=O)c1ccco1	none
Cc1coc2c1C(=O)C(=O)c1c-2ccc2c(C)cccc12	FAS-TE inh 74 (no result: rCAG binder)
Brc1cc2c(cc1/C=N/Nc1nc3ccccc3s1)OCO2	none
Cc1nn(CCCC(=O)NCc2ccc(Cl)cc2)c(C)c1[N+](=O)[O-]	GRIN3A LBD mod 12
O=[N+]([O-])CC(=Nc1ccc(Cl)cc1)N/N=C\c1oc(O)c2ccccc12	rCAG binder 53.2
S=c1nc[nH]c2c1sc1nc(-c3ccccc3)c3c(c12)CCCC3	GRIN3A LBD mod 12
CCOC(=O)c1oc2ccc(CNCCO)c(Cl)c2c1C	none
COc1ccc(-c2csc(NC(=O)CSc3nc(C)nc4sc(C(=O)O)c(C)c34)n2)cc1	rCAG binder 42

Screening results: PubChem, several laboratories
